Source: ChEMBL document CHEMBL3988442, “University of Dundee, Small-Polar-MMV Screening Library” (2021)
In all, about 48,000 compounds went through this assay and about 13,000 (27%) showed an effect of 50% or more. This is one part of the list.

System: Wolbachia pipientis
Test: Anti-Wolbachia Cell-Based Screen
Type: functional
Parameters: scale not given: in the data most compounds retested in dose-response had high values
Conditions: 5 µM

Compound | Percent Effect
Cc1ccc(N2CCCC(NCc3cnc(C)s3)C2)nn1 (stereo not given) | 95.67%
COc1cncc(N2CCN(Cc3cccn3C)CC2)n1 | -11%
Cc1ccc(C(=O)N2CCC3(CCN3c3ncccn3)C2)cn1.O=C(O)C(F)(F)F (stereo not given) | 98.39%
CC(Oc1ccc(F)cc1F)C(=O)N1CCC2(CC1)CC(=O)N(C)C2 (stereo not given) | -15.1%
Cc1ocnc1C(=O)N(Cc1cccnc1)C[C@@H]1CCC(=O)N1 | -1.977%
Cc1cn(CC(=O)NC2CCC(C(=O)O)CC2)c2ccccc12 (stereo not given) | -7.822%
CC(C)c1nc(-c2ccc(=O)[nH]n2)n(-c2ccc3c(c2)OCO3)n1 | -26.15%
COc1ccc2cccc(CC(=O)NCc3n[nH]c(=O)[nH]3)c2c1 | 5.869%
CCc1ccccc1OCCCN(C)C(=O)C1CCCN1C(N)=O (stereo not given) | -6.634%
CC(C)c1ccc(CN2CCC(CNS(=O)(=O)C3CC3)C2)cc1 (stereo not given) | -21.58%
CNC(=O)C(C)(C)NC(=O)c1cc(COc2ccccc2OC)[nH]n1 | 6.418%
COc1cc(NC2CCCN(c3ncccc3C#N)C2)cc(OC)c1 (stereo not given) | 118.7%
CSCC(=O)N1CCOC(c2nc(C(C)C)n[nH]2)C1 (stereo not given) | 117.1%
Cc1noc(C)c1C(=O)N1CCCC1(C)C(=O)NC1CCCC1 (stereo not given) | 82.14%
Cc1cc(C)c2ncn(CC(C)(C)CO)c(=O)c2c1 | 2.019%
O=C(Cc1ccsc1)N1CCn2cc(CN3CCCC3)nc2C1 | -4.915%
COc1ccccc1C1(CNc2ccc(C(=O)N(C)C)cn2)CC1 | 4.76%
Cc1occc1CNC(=O)C1CCCN1C(=O)C1CC1 (stereo not given) | -6.321%
CC(C)Oc1ccc(NCc2ccc([S+](C)[O-])cc2)c(F)c1 (stereo not given) | 7.808%
COc1ccc(NC(=O)NC(C)c2nc[nH]n2)cc1Cl (stereo not given) | -12.73%
Cc1cnn(CCNCc2nnc(-c3ccc(F)cc3)o2)c1 | 123.4%
COc1ccc(NC(=O)Cn2nc(C)c(C(C)=O)c2C)cc1 | 9.099%
Cc1ccc2c(C(=O)N(C)C)cc(-c3cnn(CCO)c3)nc2c1C | 115.7%
O=C(CSC1=NS(=O)(=O)c2cc(F)ccc2N1)c1ccc(Cl)cc1 | 4.147%

Compound | Percent Effect
CN(C)Cc1cc(C2CCCN(S(=O)(=O)c3cccc(Cl)c3)C2)nn1C (stereo not given) | 157.3%
Cn1cc(C(=O)N2CCC(c3ncc[nH]3)CC2)cn1 | 106%
COC(=O)[C@H]1C[C@@H](O)CCN1S(=O)(=O)c1c(C)cc(OC)c(C)c1C | -13.15%
CC(C)n1cc(CN2CCCN(C(=O)c3ccnn3C)CC2)cn1 | -7.528%
CNC(=O)C1CC(=O)N(c2cccc(F)c2)C1 (stereo not given) | -1.566%
CCN(CC)CCc1nc2c([nH]1)CC(c1ccc(Cl)cc1)CNC2=O (stereo not given) | -9.032%
COc1cc2nc(NCc3scnc3C)nc(N)c2cc1OC | 7.61%
Cl.O=C(C1CC1)N1CCc2ccccc2C12CCNCC2 | 85.13%
CS(=O)(=O)N[C@H]1CN(C(=O)CCc2ccc(=O)[nH]n2)C[C@@H]1C1CC1 | -10.51%
Cc1occc1C(=O)N1C[C@@H]2CCCO[C@@H]2[C@H](NC(=O)CC2CC2)C1 | 111.2%
Cc1cnn(CC2CN(CCCc3nc4ccccc4o3)CCO2)c1 (stereo not given) | 130.7%
Cc1cccc(CN2C(=O)CO[C@@H]3CN(Cc4nccn4C)C[C@H]32)c1.O=C(O)C(F)(F)F | 6.159%
O=C(c1ccc(S(=O)(=O)NC2CCC2)cc1)N1CC[C@H]2CNC[C@H]21 | -0.3981%
CC(NC(=O)Nc1ccc(OC2CCCC2)cc1)c1nc[nH]n1 (stereo not given) | 4.793%
CN(C(=O)C1CCCCC1)[C@@H]1CCC[C@@H](N2CCOCC2)[C@@H]1O | 5.741%
O=C(c1ncccc1O)N1CCN(Cc2ccco2)C(CCO)C1 (stereo not given) | -8.878%
NC(=O)CN1CCC(C(=O)NCCc2nc(-c3ccccc3)cs2)CC1 | 3.799%
CC(=O)N1Cc2nc(C(=O)NCCc3cccnc3)oc2C1 | -18.72%
Cc1nn(C)c(C)c1-c1ccnc(N(C)Cc2nc(C(C)C)no2)n1 | -10.91%
CCCC(=O)N1CCC(O)(Cn2c(CC)nc3ccccc3c2=O)CC1.Cl | -3.591%
O=C(CN1CCN(c2ccnc3c(F)ccc(F)c23)CC1)N1CCCC1 | -6.623%
CS(=O)(=O)N1CC2(CCCN(C3COC3)C2)Cc2ccccc21 (stereo not given) | 116.4%
CSCCCN1CC[C@@H](NC(=O)c2cnccn2)[C@H](O)C1 | -11.75%
CC1CCN(S(=O)(=O)c2cccn(CC(=O)NC(C)(C)C)c2=O)CC1 | -3.132%

Compound | Percent Effect
COC(=O)c1ccc(N2CCN(C(=O)c3ccn(C)c(=O)c3)CC2)cc1 | 7.353%
CCn1ccnc1C1CCN(C(=O)C(O)c2ccc(OC)cc2)CC1 (stereo not given) | 13.84%
CC(NC(=O)Cn1cccnc1=O)c1ccc(OC(F)(F)F)cc1 (stereo not given) | 5.256%
CC(NC(=O)NCc1ccoc1)c1ccc2c(c1)CC(=O)N2 (stereo not given) | 110.9%
COc1ccccc1CN1C[C@@H](F)[C@@H](OCc2nc3ccccc3[nH]2)C1 | 0.7932%
CC(Cn1ccnc1)NS(=O)(=O)c1ccc(F)c(Cl)c1 (stereo not given) | -9.501%
CC(C)(O)CN1CCN(C(=O)C2CSc3ccccc3O2)CC1 (stereo not given) | -0.7844%
CC(C)(C)n1ncc2c(=O)n(CC(=O)NCCc3ccccc3)cnc21 | 21.71%
COCCN1CCC(NC(=O)C/C=C/c2ccc(C(C)C)cc2)CC1 | -16.81%
O=C1CCCN1CCC1CCCCN1C(=O)c1ccc(SCCO)cc1 (stereo not given) | 10.34%
Cc1cc(S(=O)(=O)Nc2cccc(I)c2)sc1C(=O)O | 5.422%
CC(=O)N1C[C@H](NS(=O)(=O)N2CCOCC2)[C@@H](c2ccc(C)o2)C1 | -11.37%
Cn1c(Cn2ncc(N3CCCC3)cc2=O)nc2ccccc21 | 114.5%
O=C(c1cc2ccccc2o1)N1CCN(Cn2cc(Cl)cn2)CC1 | -7.476%
COCCNc1nnc(-c2ccc(C)nc2)s1 | 135.2%
O=C1CCC2(CCCN(C(=O)c3cccs3)C2)N1 (stereo not given) | -85.27%
Cc1ccc(CC2COCCN(Cc3ccccc3)C2)nc1 (stereo not given) | 76.14%
NCC1CCN(c2nc(C3CCCC3)nc3c2CCNCC3)C1 (stereo not given) | 9.164%
Cn1ccnc1CN1CC[C@@H]2[C@@H](CCC(=O)N2CCc2c[nH]cn2)C1 | 16.03%
Cc1nccn1-c1ncccc1CNC(=O)c1ccc(O)nc1 | -1.557%
CC(=O)N1CCCN(CCn2nc3ccccn3c2=O)CC1 | 104.1%
COC(=O)N1CCCCC1C(=O)N(C)Cc1cc(-c2cccnc2)no1 (stereo not given) | -13.17%
